An excerpt weighted towards active compounds, which were near 0.85% of everything screened.
C-LANA FP: inhibitors of KSHV C-LANA binding to DNA, primary screen, biochemical, fluorescence polarization, FAM-LBS DNA, MBP-C-LANA, single point. Kaposi's sarcoma herpesvirus LANA C-terminal domain (residues 932-1162) DNA binding. inhibition, % at 9 µM. hit rate 0.078% among 340,000. AID 504423, 2011;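 active = highest replicate inhibition at or above 60% at 9 µM, even if other replicates fall short; inactive = all replicates below 60% inhibition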;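 note: 0% = neutral control wells and 100% = 4 µM acridine orange control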
eLon inh: inhibitors of E. coli Lon protease, primary screen, biochemical, fluorescence polarization. P0A9M0. inhibition, % at 7.94 µM. purified E. coli Lon protease. hit rate 0.42% among 360,000; in the data active = inhibition above about 13%, passing the limit was not always enough;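 note: 0% = enzyme with probe and DMSO and 100% = no enzyme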
EBNA-1 inhibitor: EBNA-1 DNA-binding inhibitors, primary screen, biochemical, fluorescence polarization; inhibition, % at 14.8 µM; hit rate 0.34% among 300,000; AID 1950, 2009; in the data active = inhibition above about 28%
Keap1-Nrf2 PPI: Keap1-Nrf2 protein-protein interaction inhibitors, primary screen, biochemical, fluorescence polarization, single point. hit rate 0.15% among 340,000. inhibition, % at 9.4 µM. Keap1 Kelch-Nrf2 peptide fluorescence polarization, 1536-well. Kelch-like ECH-associated protein 1 (Homo sapiens), Q14145; in the data active = inhibition above about 12%;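 note: human Keap1 Kelch domain with fluorescein labeled Nrf2 9mer peptide probe; 0% = neutral control wells and 100% = peptide positive control; higher means more block of Keap1 binding to Nrf2 peptide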
ZTA DNA inh: ZTA (EBV) inhibition in EBNA-1 counter-screen | P03206 | ZTA-DNA binding, fluorescence polarization | inhibition, % at 11 µM | hit rate 0.15% among 320,000; in the data active = inhibition above about 33%
Target sequence (P03206 whole entry, looked up): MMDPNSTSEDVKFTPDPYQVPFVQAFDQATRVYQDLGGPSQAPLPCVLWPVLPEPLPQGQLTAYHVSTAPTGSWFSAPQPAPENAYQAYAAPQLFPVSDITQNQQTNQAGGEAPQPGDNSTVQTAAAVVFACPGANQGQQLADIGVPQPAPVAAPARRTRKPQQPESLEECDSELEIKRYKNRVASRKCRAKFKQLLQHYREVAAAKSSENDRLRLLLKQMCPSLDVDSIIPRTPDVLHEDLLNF
Zta DNA confirm: EBV Zta binding to ZRE DNA, inhibitors, confirmation, biochemical, fluorescence polarization, triplicate; shares compounds with ZTA DNA inh; inhibition, % at 11.1 µM; hit rate 30% among 320;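 active = mean inhibition across triplicate runs above the hit threshold derived for the original primary screen, cut at about 33% in these data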;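 note: 0% = Zta with DMSO and 100% = wells lacking Zta protein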
EBNA1 counter: EBNA-1 DNA-binding inhibition, counter-screen for ZTA inhibitor project, biochemical, fluorescence polarization | shares compounds with ZTA DNA inh | 320 tested, under 10 active | inhibition, % at 14.8 µM; call rule not given here
Active calls of the source: *.

Screening Cc1cc(=O)oc(C)c1C(=O)OCC(=O)c1ccc(Cl)cc1 returned C-LANA FP 2.0, eLon inh -7.1, EBNA-1 inhibitor -0.9, Keap1-Nrf2 PPI -3.5, ZTA DNA inh 35.9*, Zta DNA confirm -6.2 and EBNA1 counter -9.8.
O=C(CCN1C(=O)/C(=C\c2ccco2)SC1=S)Nc1ccc(C(=O)O)c(O)c1 was read as C-LANA FP 83.1*, eLon inh -32.1, EBNA-1 inhibitor -0.9, Keap1-Nrf2 PPI -2.0, ZTA DNA inh 44.4*, Zta DNA confirm 9.1 and EBNA1 counter 7.0.
Screening COc1ccccc1NC(=O)c1cc(C(=O)Nc2ccccc2OC)n(C)n1 returned C-LANA FP -2.0, eLon inh -3.2, EBNA-1 inhibitor -2.1, Keap1-Nrf2 PPI -12.4 and ZTA DNA inh -1.0.
`NC(=O)CSc1nc2sc3c(c2c2ncnn12)CCCC3` gave C-LANA FP 1.2, eLon inh -1.6, EBNA-1 inhibitor -3.5, Keap1-Nrf2 PPI 0.6, ZTA DNA inh 37.6*, Zta DNA confirm 6.4 and EBNA1 counter 3.1.
For O=C(c1c(F)cccc1F)N1CCCc2ccccc21 the results were C-LANA FP -0.6, eLon inh 16.5, EBNA-1 inhibitor -3.2, Keap1-Nrf2 PPI 3.2 and ZTA DNA inh -13.4.
For CCN(CC(=O)Nc1ccc2c(c1)OCCO2)C(=O)c1ccc(C(F)(F)F)cc1 the results were C-LANA FP 1.0, eLon inh -12.3, EBNA-1 inhibitor 5.9, Keap1-Nrf2 PPI 0.3 and ZTA DNA inh -1.2.
CCOC(=O)c1c(CSc2ccc(CC)cc2)oc2ccc(O)c(CN(C)C)c12 was read as C-LANA FP -3.1, eLon inh 11.6, EBNA-1 inhibitor 12.0, Keap1-Nrf2 PPI -2.8, ZTA DNA inh 33.7*, Zta DNA confirm 4.2 and EBNA1 counter 0.6.
O=c1[nH]cnc2sc3c(c12)CN(Cc1ccccc1)CC3 was read as C-LANA FP 0.3, eLon inh 10.1, EBNA-1 inhibitor -1.1, Keap1-Nrf2 PPI 0.4 and ZTA DNA inh 7.1.
Cn1c(=O)c2cc(NCc3ccccc3)nnc2n(C)c1=O was read as C-LANA FP 2.4, eLon inh -1.6, EBNA-1 inhibitor 25.6, Keap1-Nrf2 PPI 0.8, ZTA DNA inh 51.5*, Zta DNA confirm -11.7 and EBNA1 counter -7.5.
Cc1ccc2nc(-c3ccc(SCC(=O)Nc4nc(C)cs4)nc3)[nH]c2c1 was read as C-LANA FP 0.5, eLon inh -3.9, EBNA-1 inhibitor 10.4, Keap1-Nrf2 PPI 2.0, ZTA DNA inh 48.4*, Zta DNA confirm -0.7 and EBNA1 counter 22.9.
Screening CCOc1ccc(C2C=C(c3ccccc3)Nc3nnnn32)cc1 (centres undefined) returned C-LANA FP 2.1, eLon inh 0.5, EBNA-1 inhibitor 2.4, Keap1-Nrf2 PPI -2.9 and ZTA DNA inh 23.5.
COc1cccc(C(NC(C)=O)c2nc(-c3ccc(F)cc3OC)cs2)c1 (centres undefined) was read as eLon inh -0.1.
`O=C(CN1CCCCCC1)N/N=C/c1ccc(Cl)c(Cl)c1` gave C-LANA FP -0.3, eLon inh -2.5, EBNA-1 inhibitor 3.7, Keap1-Nrf2 PPI -1.9 and ZTA DNA inh -1.5.

Screening data (PubChem)
